# Laboratory results: PubChem BioAssay AID1259399 (Fisher Drug Discovery Resource Center, 2018)
# Hit rate of the full screen: of about 160,000 compounds, about 240 (0.15%) were called active. No stated cut-off is given here; in the data, active means inhibition above about 40%; inactive means the rest. The list comes from a sample in which actives are over-represented; it also holds similar structures and randomly drawn compounds.
# Biological target: Cyclic GMP-AMP synthase (Mus musculus) (UniProt Q8C6L5)
# Sequence (Q8C6L5 whole entry, looked up): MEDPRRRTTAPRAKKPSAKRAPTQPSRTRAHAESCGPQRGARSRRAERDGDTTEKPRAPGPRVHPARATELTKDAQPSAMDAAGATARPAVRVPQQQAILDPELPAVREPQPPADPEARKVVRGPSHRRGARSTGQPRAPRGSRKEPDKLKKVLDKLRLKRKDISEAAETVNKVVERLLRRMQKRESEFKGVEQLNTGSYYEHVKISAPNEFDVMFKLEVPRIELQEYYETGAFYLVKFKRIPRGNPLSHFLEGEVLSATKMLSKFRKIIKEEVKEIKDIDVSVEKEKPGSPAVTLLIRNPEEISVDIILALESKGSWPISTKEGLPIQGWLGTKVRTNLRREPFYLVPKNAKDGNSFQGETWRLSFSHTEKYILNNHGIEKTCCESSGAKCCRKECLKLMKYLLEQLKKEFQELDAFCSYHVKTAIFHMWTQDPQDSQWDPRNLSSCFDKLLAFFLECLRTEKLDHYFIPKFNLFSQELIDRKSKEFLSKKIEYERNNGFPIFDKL
# Experiment: inhibition of Mus musculus cGAS, primary biochemical chemiluminescence screen (AID 1259399);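 further: 0% = negative control wells and 100% = reference inhibitor with no enzyme activity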
# Details: recombinant cGAS, Kinase-Glo ATP depletion luminescence; at 12.5 µM; hits give high values
row,Compound,inhibition
1,COCc1nnc2sc(Cc3ccc4c(c3)CCCC4)nn12,79.1% (active)
2,C=CCn1c(SCC(=O)c2cc(C)n(CCOC)c2C)nc2scc(-c3ccccc3)c2c1=O,1.74% (inactive)
3,O=C(Cn1nnc(-c2ccccc2)n1)Nc1c(F)cccc1F,4.62% (inactive)
4,COc1cc2c(cc1OC)C(CNC(=O)NC(C)(C)C)N(Cc1ccc(F)cc1)CC2 (stereo not given),-7.88% (inactive)
5,COc1ccc(C(C)=O)cc1COc1ccc(C#N)cc1,-12.7% (inactive)
6,CCc1nc2ccc(C(=O)N(C)Cc3ccccc3)cn2c1N(C)C(=O)c1cccc(OC)c1,-0.76% (inactive)
7,O=C(Nc1nnc(C23CC4CC(CC(C4)C2)C3)s1)C12CC3CC(CC(C3)C1)C2,-5.12% (inactive)
8,Cc1ccc2nc(-c3ccccc3F)c(NC(C)(C)CC(C)(C)C)n2c1,-1.73% (inactive)
9,NCCOCc1ccc(-c2ccc(F)c(CO)c2)cc1,-21.2% (inactive)
10,O=C(c1ccc(F)cc1F)N1CCC(c2nc(-c3ccc4c(c3)OCO4)no2)CC1,-1.48% (inactive)
11,O=C(NNc1nc2c(Cl)cccc2s1)c1cc(=O)c2ccccc2o1,4.02% (inactive)
12,CC(=O)N(CCN(C)C)c1nc2cc3c(cc2s1)OCO3,1.62% (inactive)
13,C/C(=N/OC(=O)C1CC1(c1ccccc1)c1ccccc1)c1ccccc1 (stereo not given),-5.77% (inactive)
14,CC(C)(C)c1cc(=O)n2[nH]cc(-c3ccc(Cl)cc3)c2n1,40% (active)
15,O=C(NC1CCN(c2ccccc2C(=O)NCc2ccc3c(c2)OCO3)CC1)c1ccccc1Cl,-4.1% (inactive)
16,CC(C)OCCNC(=O)c1ccc(-c2cc(-c3ccccc3)n[nH]2)cc1,-2.09% (inactive)
17,CCOCCCn1c(SCc2cc(F)ccc2C)nc2cc(S(=O)(=O)N3CCCC(C)C3)ccc21 (stereo not given),-6.92% (inactive)
18,CCCCc1nc(N2CCN(C(=O)Cc3cccs3)CC2)c2c(C)nn(-c3ccc(F)cc3)c2n1,-4.18% (inactive)
19,CCOc1ccc(/C=C2/SC(=S)N(CC(=O)O)C2=O)cc1,-7.17% (inactive)
20,Cc1cc2c(o1)CC(C)(C)CC2NS(=O)(=O)CCc1ccccc1 (stereo not given),-12.8% (inactive)

row,Compound,inhibition
1,c1cc(C2CCN(C3CCC4(CCNCC4)CC3)CC2)ccn1,-9.51% (inactive)
2,CCOC(=O)C1(Cc2ccc(OC)cc2)CCN(C(=O)C2CCCC2)CC1,-2.47% (inactive)
3,COCCCn1c(CN2CCCC(C(=O)c3ccccc3)C2)cnc1S(C)(=O)=O (stereo not given),-11% (inactive)
4,C=CCN(C(=O)CCl)c1nc(-c2ccc(Cl)c(Cl)c2)cs1,72.2% (active)
5,CC(Oc1ccccc1C(N)=O)c1ccccc1Cl (stereo not given),-1.52% (inactive)
6,O=C(O)CN1C(=O)/C(=C\c2cccc(Cl)c2Cl)SC1=S,6.94% (inactive)
7,CC1CCCC(NC(=O)c2cc(S(=O)(=O)N3CCCC3)c[nH]2)C1C (stereo not given),-4.23% (inactive)
8,Cc1ccc(C)c(N2CCN(C(=O)c3cccc(F)c3)C(C)C2=O)c1 (stereo not given),-1.42% (inactive)
9,CCOc1ccc(C2c3[nH]c4ccccc4c3CCN2C(=O)CSC)cc1 (stereo not given),-3.44% (inactive)
10,CCn1nccc1NC(=O)C1(C)CCN1C(=O)c1sccc1C (stereo not given),-3.99% (inactive)
11,CC12OC3(CCCCC3)C(C)(OC13CCCCC3)O2,-2% (inactive)
12,OC(COCc1ccccc1)CN(Cc1ccc(F)cc1)CC1CC(c2ccc3c(c2)OCO3)=NO1 (stereo not given),-4.2% (inactive)
13,Cc1ccc(C)c(NC(=O)Cn2nc3c(=O)n(-c4ccc(Br)cc4)ccn3c2=O)c1,-5.88% (inactive)
14,COCCCN(CC(=O)N1CCc2sccc2C1COc1ccc(Cl)c(C)c1)C(=O)c1cccc(OC)c1 (stereo not given),-4.66% (inactive)
15,CC(C)c1nnsc1C(=O)N1CCC2(CC1)C(=O)NCCN2C,-8.76% (inactive)
16,O=c1c(O)c(Br)ccc2c(Br)c(O)c(O)c(O)c12,71.1% (active)
17,CC(C)Nc1cc(N2CC(c3ccccn3)C2)ncn1,-15.6% (inactive)
18,O=C(CN1CCCC1Cn1cccn1)NCCc1ccc(F)cc1 (stereo not given),-4.22% (inactive)
19,COc1ccc(CCOc2nc(-c3ccc(OC)cc3)n(-c3ccc(NC(=O)Nc4ccccc4C)cc3)n2)cc1,-6.37% (inactive)
20,COc1ccccc1C(=O)N1CCC(n2c(=O)oc3ccc(Cl)cc32)CC1,-5.6% (inactive)
